Results taken from PubChem BioAssay (NCATS).
Inconclusive results are not listed. Activity calls are given as the source filed them. Calls come from the whole dose curve; as a rule, active = well fitted curve in the direction sought with a large enough effect; inconclusive = small, poorly fitted or top-dose-only effect, or another doubt; inactive = no such curve, though single readings can be large; an effect the other way counts as inactive or inconclusive.

Legend:
[1] = Quantitative High-Throughput drug screen in 47 multiple myeloma cell lines against the NCATS MIPE library collection: EJM_DSMZ cell viability assay (AID 1918926; note: nearly all actives have a fitted effect of over 30% in size)
Procedure, shortened: (§1)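 Myeloma cell lines, 500 cells per well, exposed to MIPE 4.0 library compounds for 48 h at 37C, 5% CO2. Viability from ATP by CellTiter-Glo luminescence; normalised to DMSO (100%) and media-only (0%) wells.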

[2] = Quantitative High-Throughput drug screen in 47 multiple myeloma cell lines against the NCATS MIPE library collection: AMO1_DSMZ cell viability assay (AID 1918927; note: nearly all actives have a fitted effect of over 30% in size)
Procedure, shortened: as §1

[3] = Quantitative High-Throughput drug screen in 47 multiple myeloma cell lines against the NCATS MIPE library collection: ARP1_JJKsccF8 cell viability assay (AID 1918928; note: nearly all actives have a fitted effect of over 40% in size)
Procedure, shortened: (§2)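 Luminescence from CellTiter-Glo, taken after 5 min at room temperature, reports cellular ATP as viability. Cells (500 per well) had been treated 48 h at 37 °C with MIPE 4.0 compounds, scaled between DMSO and medium-only controls.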

[4] = Quantitative High-Throughput drug screen in 47 multiple myeloma cell lines against the NCATS MIPE library collection: Karpas620_DSMZ cell viability assay (AID 1918959); note: nearly all actives have a fitted effect of over 30% in size
Procedure, shortened: (§3)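 CellTiter-Glo luminescence (ATP) after 48 h compound exposure, 37C/5% CO2; 500 cells/well; MIPE 4.0 approved/investigational drugs pinned in; DMSO = 100%, media only = 0% viability.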

[5] = Quantitative High-Throughput drug screen in 47 multiple myeloma cell lines against the NCATS MIPE library collection: KMM1_JCRB cell viability assay (AID 1918960); note: nearly all actives have a fitted effect of over 30% in size;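 for viability (% of DMSO): 100% = DMSO-treated cells and 0% = medium-only wells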
Procedure, shortened: as §2

[6] = Quantitative High-Throughput drug screen in 47 multiple myeloma cell lines against the NCATS MIPE library collection: JIM3_ECACC cell viability assay (AID 1918963; note: nearly all actives have a fitted effect of over 35% in size)
Procedure, shortened: as §3

[7] = Quantitative High-Throughput drug screen in 47 multiple myeloma cell lines against the NCATS MIPE library collection: INA6_PLB cell viability assay (AID 1918965; note: nearly all actives have a fitted effect of over 55% in size)
Procedure, shortened: (§4)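 Myeloma cells (500 per well) were exposed to MIPE 4.0 compounds by pin transfer and incubated 48 hours at 37C, 5% CO2. Viability was read as ATP by CellTiter-Glo luminescence, normalised to DMSO (100%) and media-only (0%) wells.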

[8] = Quantitative High-Throughput drug screen in 47 multiple myeloma cell lines against the NCATS MIPE library collection: JJN3_DSMZ cell viability assay (AID 1918966; note: nearly all actives have a fitted effect of over 50% in size)
Procedure, shortened: as §1

[9] = Quantitative High-Throughput drug screen in 47 multiple myeloma cell lines against the NCATS MIPE library collection: KMS12BM_JCRB cell viability assay (AID 1918971); note: nearly all actives have a fitted effect of over 35% in size
Procedure, shortened: (§5)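 We plated 500 myeloma cells per well, pinned in MIPE 4.0 compounds, and incubated for 48 hours at 37C. ATP was then quantified with CellTiter-Glo, with DMSO and media-only wells defining 100% and 0%.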

[10] = Quantitative High-Throughput drug screen in 47 multiple myeloma cell lines against the NCATS MIPE library collection: KMS12PE_JCRB cell viability assay (AID 1918972); note: nearly all actives have a fitted effect of over 30% in size
Procedure, shortened: as §4

[11] = Quantitative High-Throughput drug screen in 47 multiple myeloma cell lines against the NCATS MIPE library collection: KMS20_JCRB cell viability assay (AID 1918973); note: nearly all actives have a fitted effect of over 45% in size
Procedure, shortened: as §1

[12] = Quantitative High-Throughput drug screen in 47 multiple myeloma cell lines against the NCATS MIPE library collection: H1112_PLB cell viability assay (AID 1918967; note: nearly all actives have a fitted effect of over 30% in size)
Procedure, shortened: as §1

[13] = Quantitative High-Throughput drug screen in 47 multiple myeloma cell lines against the NCATS MIPE library collection: KMS27_JCRB cell viability assay (AID 1918970); note: nearly all actives have a fitted effect of over 30% in size
Procedure, shortened: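 CellTiter-Glo luminescence after 48 h drug exposure at 37 °C; 500 cells/well, 1536-well format, pin-tool compound addition; DMSO = 100%, media-only = 0% viability.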

[14] = Quantitative High-Throughput drug screen in 47 multiple myeloma cell lines against the NCATS MIPE library collection: KMS26_JCRB cell viability assay (AID 1918975); note: nearly all actives have a fitted effect of over 45% in size
Procedure, shortened: as §5

[15] = Quantitative High-Throughput drug screen in 47 multiple myeloma cell lines against the NCATS MIPE library collection: KHM11_PLB cell viability assay (AID 1918962); note: nearly all actives have a fitted effect of over 35% in size
Procedure, shortened: as §3

[16] = Quantitative High-Throughput drug screen in 47 multiple myeloma cell lines against the NCATS MIPE library collection: JIM1_ECACC cell viability assay (AID 1918964)
Procedure, shortened: as §1

[17] = Quantitative High-Throughput drug screen in 47 multiple myeloma cell lines against the NCATS MIPE library collection: Karpas25_ECACC cell viability assay (AID 1918968; note: nearly all actives have a fitted effect of over 35% in size)
Procedure, shortened: as §1

[18] = Quantitative High-Throughput drug screen in 47 multiple myeloma cell lines against the NCATS MIPE library collection: Karpas417_ECACC cell viability assay (AID 1918961); details: Karpas417 myeloma viability, CellTiter-Glo ATP luminescence, 48 h; viability (% of DMSO): at 45.8 µM (top of the series) unless noted
Procedure, shortened: as §4

[19] = Quantitative High-Throughput drug screen in 47 multiple myeloma cell lines against the NCATS MIPE library collection: KMS21BM_JCRB cell viability assay (AID 1918974); details: ATP luminescence, 48 h; viability: at 45.8 µM (top of the series) unless noted
Procedure, shortened: as §1

[20] = Quantitative High-Throughput drug screen in 47 multiple myeloma cell lines against the NCATS MIPE library collection: ARD_JJKsccE7 cell viability assay (AID 1918929)
Procedure, shortened: as §1
Potency is the fitted concentration of half-maximal effect.

CCCCNc1cc(C(=O)O)cc(S(N)(=O)=O)c1Oc1ccccc1
inactive: Potency [1] | Potency [2] | Potency [3] | Potency [4] | Potency [5] | Potency [6] | Potency [7] | Potency [8] | Potency [9] | Potency [10] | Potency [11]

Cc1cccc(-c2nn(C(=S)Nc3ccccc3)cc2-c2ccnc3ccccc23)n1
active: Potency [1] 11.8 µM | Potency [12] 16.6 µM | Potency [9] 14.8 µM | Potency [14] 6.62 µM
inactive: Potency [2] | Potency [3] | Potency [4] | Potency [5] | Potency [13] | Potency [10]

O=c1n(CCCN2CCN(c3cccc(Cl)c3)CC2)nc2ccccn12
inactive: Potency [1] | Potency [2] | Potency [3] | Potency [4] | Potency [5] | Potency [15] | Potency [16] | Potency [12] | Potency [13] | Potency [11] | Potency [14]

Cc1cnc(NC(=O)C2=C(O)c3ccccc3S(=O)(=O)N2C)s1
inactive: Potency [1] | Potency [2] | Potency [3] | Potency [4] | Potency [5] | Potency [6] | Potency [16] | Potency [8] | Potency [12] | Potency [17] | Potency [13] | Potency [9]

O=C(O)CCc1ccc(NCc2cccc(Oc3ccccc3)c2)cc1
inactive: Potency [1] | Potency [2] | Potency [3] | Potency [4] | Potency [5] | Potency [18] | Potency [7] | Potency [12] | Potency [13] | Potency [9] | Potency [10]

Nc1ccc(S(=O)(=O)Nc2ccnn2-c2ccccc2)cc1
inactive: Potency [1] | Potency [2] | Potency [3] | Potency [4] | Potency [5] | Potency [18] | Potency [15] | Potency [6] | Potency [8] | Potency [12] | Potency [17] | Potency [9] | Potency [10] | Potency [19]

Nc1nc2[nH]cc(CCc3ccc(C(=O)N[C@@H](CCC(=O)O)C(=O)O)cc3)c2c(=O)[nH]1
inactive: Potency [1] | Potency [4] | Potency [17] | Potency [11]
active: Potency [2] 0.526 µM | Potency [3] 0.418 µM | Potency [5] 0.59 µM | Potency [7] 0.743 µM | Potency [8] 9.35 µM | Potency [12] 6.62 µM | Potency [13] 18.7 µM | Potency [9] 20.9 µM | Potency [10] 1.32 µM

O=C(Nc1cccnc1)N1CCC(Cc2cccc(Oc3ccc(C(F)(F)F)cn3)c2)CC1
active: Potency [1] 18.7 µM | Potency [2] 9.35 µM | Potency [3] 18.7 µM | Potency [20] 11.8 µM | Potency [4] 14.8 µM | Potency [5] 7.43 µM | Potency [7] 11.8 µM | Potency [12] 10.5 µM | Potency [17] 9.35 µM | Potency [13] 16.6 µM | Potency [9] 13.2 µM | Potency [10] 16.6 µM | Potency [19] 9.35 µM

Cc1c(CN2CCN(C(=O)C(C)C)CC2)sc2c(N3CCOCC3)nc(-c3cnc(N)nc3)nc12
active: Potency [1] 0.833 µM | Potency [2] 0.166 µM | Potency [3] 0.0235 µM | Potency [5] 0.059 µM | Potency [15] 0.132 µM | Potency [6] 0.418 µM | Potency [16] 0.0132 µM | Potency [7] 0.235 µM | Potency [8] 0.209 µM | Potency [17] 0.059 µM | Potency [13] 0.0187 µM | Potency [9] 0.0296 µM | Potency [10] 0.296 µM | Potency [11] 0.418 µM | Potency [19] 0.526 µM

CS(=O)(=O)c1cccc(CNc2nc(Nc3ccc4c(c3)CCC(=O)N4)ncc2C(F)(F)F)c1
active: Potency [1] 23.5 µM | Potency [2] 9.35 µM | Potency [20] 5.9 µM | Potency [4] 4.69 µM | Potency [5] 4.18 µM | Potency [18] 2.64 µM | Potency [6] 18.7 µM | Potency [7] 11.8 µM | Potency [8] 16.6 µM | Potency [17] 18.7 µM | Potency [10] 4.69 µM | Potency [11] 14.8 µM

N#CC[C@H](C1CCCC1)n1cc(-c2ncnc3[nH]ccc23)cn1
inactive: Potency [3] | Potency [12]
active: Potency [1] 7.43 µM | Potency [2] 6.62 µM | Potency [4] 5.26 µM | Potency [7] 0.372 µM | Potency [8] 5.26 µM | Potency [9] 23.5 µM

CCCc1nc2c(C)cc(-c3nc4ccccc4n3C)cc2n1Cc1ccc(-c2ccccc2C(=O)O)cc1
inactive: Potency [1] | Potency [2] | Potency [3] | Potency [4] | Potency [5] | Potency [6] | Potency [12] | Potency [17] | Potency [9]
active: Potency [16] 0.0026 µM | Potency [13] 4.18 µM

NNCCc1ccccc1
inactive: Potency [1] | Potency [20] | Potency [18] | Potency [15]
active: Potency [2] 18.7 µM | Potency [3] 20.9 µM | Potency [4] 16.6 µM | Potency [8] 18.7 µM | Potency [12] 0.059 µM | Potency [17] 8.33 µM | Potency [9] 14.8 µM | Potency [10] 14.8 µM | Potency [19] 13.2 µM

Oc1cccc(-c2nc(N3CCOCC3)c3oc4ncccc4c3n2)c1
active: Potency [1] 6.79 µM | Potency [2] 0.171 µM | Potency [3] 0.0241 µM | Potency [4] 0.0959 µM | Potency [5] 0.0136 µM | viability (% of DMSO) [18] 2.23% [at 92.2 µM] | Potency [6] 0.0762 µM | Potency [16] 0.0121 µM | Potency [7] 0.215 µM | Potency [8] 0.108 µM | Potency [12] 9.59 µM | Potency [17] 0.054 µM | Potency [10] 0.121 µM | Potency [11] 0.152 µM | viability [19] 37.2% [at 92.2 µM] | Potency [14] 0.215 µM
